Bioassay records as filed in PubChem.
USP28 inh – human USP28 deubiquitinase inhibition | Q96RU2 | purified USP28, Ub-rhodamine cleavage fluorescence, 30 min | inhibition, % at 25 µM | 3% of 47,000 active | AID 1645857
USP17 block – inhibitors of human USP17 deubiquitinase | A8MUK1 | purified USP17, Ub-rhodamine cleavage fluorescence, 3 h | inhibition, % at 50 µM | 6.5% of 47,000 active | AID 1645855
OTUD3 inh – human OTUD3 deubiquitinase inhibition; Q5T2D3; inhibition, % at 25 µM; AID 1645858; 0.7% of 47,000 active; purified OTUD3, Ub-rhodamine fluorescence, 2 h
USP30 inh – inhibitors of human USP30 deubiquitinase. Q70CQ3. purified USP30, Ub-rhodamine cleavage fluorescence. inhibition, % at 25 µM. 5.3% of 47,000 active. AID 1645860
A number is an active result. Rows were chosen to be rich in hits. Some 12% of all compounds tested hit in one or more screens of this group. Rule as the data show it: active = inhibition above about 30%; inactive = the rest.

What do the screens show for `O=C(COc1ccccc1-c1nnc(-c2ccccc2)o1)NCc1ccccc1F`?
USP28 inh: inactive; USP17 block: inactive; OTUD3 inh: inactive; USP30 inh: inactive

Results for O=C(NCc1ccccc1F)c1ccc(Cl)c(S(=O)(=O)N2CCCCC2)c1 ?
USP28 inh: 38; USP17 block: inactive; OTUD3 inh: inactive; USP30 inh: inactive

What do the screens show for `CC(C)Cc1nc2sc3c(SCc4ccc(Cl)cc4)ncnc3c2c2c1COC(C)(C)C2`?
USP28 inh: inactive; USP17 block: inactive; OTUD3 inh: inactive; USP30 inh: 33

What do the screens show for `COC(=O)c1ccc(NC(=O)CSc2nc3ncc(Cl)cc3[nH]2)cc1`?
USP28 inh: inactive; USP17 block: inactive; OTUD3 inh: inactive; USP30 inh: inactive

What do the screens show for `COc1cccc(C(=O)Nc2cnn(-c3ncncc3N3CCC(C)CC3)c2)c1`?
USP28 inh: inactive; USP17 block: inactive; OTUD3 inh: inactive; USP30 inh: inactive

Results for CS(=O)(=O)N(CC(=O)Nc1ccc(S(=O)(=O)N2CCOCC2)cc1)c1cccc([N+](=O)[O-])c1 ?
USP28 inh: inactive; USP17 block: inactive; OTUD3 inh: inactive; USP30 inh: inactive

Results for O=C(O)C1CCCCN1Cc1c(-c2cccs2)nc2ccccn12 (stereo unspecified) ?
USP28 inh: inactive; USP17 block: inactive; OTUD3 inh: inactive; USP30 inh: inactive

What do the screens show for `O=c1c2c(-c3ccc(Cl)cc3)csc2ncn1Cc1ccco1`?
USP28 inh: inactive; USP17 block: inactive; OTUD3 inh: inactive; USP30 inh: inactive

What do the screens show for `Cc1ccc(Cn2nnc3c(=O)[nH]c(C4CCN(S(=O)(=O)c5ccc(S(=O)(=O)NC6CCCCC6)cc5)CC4)nc32)cc1`?
USP28 inh: inactive; USP17 block: inactive; OTUD3 inh: inactive; USP30 inh: inactive

How did O=C(Nc1ccc2nccnc2c1)c1cccc(C(F)(F)F)c1 do in these assays?
USP28 inh: 32; USP17 block: inactive; OTUD3 inh: inactive; USP30 inh: 76

How did Cc1cc(-c2ccc(C)c(S(=O)(=O)N3CC(=O)Nc4ccccc43)c2)on1 do in these assays?
USP28 inh: inactive; USP17 block: 47; OTUD3 inh: inactive; USP30 inh: inactive

What do the screens show for `Cc1cccc(NC(=O)c2cc3cccnc3n(C)c2=O)c1`?
USP28 inh: 31; USP17 block: inactive; OTUD3 inh: inactive; USP30 inh: inactive

How did Cc1cc(Br)ccc1NC(=O)CSc1nc2c(cc1C#N)C(=O)CCC2 do in these assays?
USP28 inh: inactive; OTUD3 inh: inactive; USP30 inh: inactive

What do the screens show for `CN(C(=O)c1nc(N2CCSCC2)c2cnn(C)c2n1)c1ccccc1`?
USP28 inh: inactive; USP17 block: inactive; OTUD3 inh: inactive; USP30 inh: inactive

How did CCN1C[C@H]2C3(CCN(C(=O)Cc4cccc(OC)c4)CC3)CC[C@@]2(C(=O)NC)C1 do in these assays?
USP28 inh: inactive; USP17 block: inactive; OTUD3 inh: inactive; USP30 inh: inactive

What do the screens show for `CS(=O)(=O)c1ccc(N2CCCN(C(=O)c3cccs3)CC2)cc1`?
USP28 inh: inactive; USP17 block: inactive; OTUD3 inh: inactive; USP30 inh: inactive

Results for O=S(=O)(c1ccc(F)cc1)N1CC(c2ccnc(Nc3ccccn3)n2)C1 ?
USP28 inh: inactive; USP17 block: inactive; OTUD3 inh: inactive; USP30 inh: inactive

What do the screens show for `CC(NC(=O)COCc1cc(-c2ccc(F)cc2)on1)c1ccccc1` (stereo unspecified)?
USP28 inh: inactive; USP17 block: inactive; OTUD3 inh: inactive; USP30 inh: inactive

How did Cc1ccc(C)c(-c2cc3c(=O)n(Cc4noc(CN5CCCCC5)n4)ccn3n2)c1 do in these assays?
USP28 inh: 71; USP17 block: inactive; OTUD3 inh: inactive; USP30 inh: inactive

What do the screens show for `CO[C@H](C(=O)[C@@H](O)[C@@H](C)O)[C@@H]1Cc2cc3cc(O[C@H]4C[C@@H](O[C@@H]5C[C@@H](O)[C@@H](O)[C@H](C)O5)[C@@H](O)[C@H](C)O4)c(C)c(O)c3c(O)c2C(=O)[C@H]1O[C@H]1C[C@@H](O[C@H]2C[C@@H](O[C@H]3C[C@](C)(O)[C@@H](O)[C@H](C)O3)[C@H](O)[C@H](C)O2)[C@H](O)[C@H](C)O1`?
USP28 inh: inactive; USP17 block: inactive; OTUD3 inh: inactive; USP30 inh: inactive

Results for CC(CC(=O)OCC(=O)Nc1ccc2[nH]c(=O)[nH]c2c1)c1ccccc1 (stereo unspecified) ?
USP28 inh: 31.1; USP17 block: inactive; OTUD3 inh: inactive; USP30 inh: inactive

What do the screens show for `Cc1ccccc1NC(=O)CNc1ccc(C#N)cc1`?
USP28 inh: inactive; USP17 block: inactive; OTUD3 inh: inactive; USP30 inh: inactive

How did O=C(Nc1ccc2c(c1)nc1n2CCCCC1)C1c2ccccc2Oc2ccccc21 do in these assays?
USP28 inh: inactive; USP17 block: 48; OTUD3 inh: inactive; USP30 inh: inactive

Results for Cc1cccc(NC(=O)Cn2c(N3CCOCC3)nc3cc(C)n(C)c3c2=O)c1 ?
USP28 inh: inactive; USP17 block: 47; OTUD3 inh: inactive; USP30 inh: 61

How did Cc1ccc2c(C)nc(Nc3ncc4c(n3)CC(c3ccco3)CC4=O)nc2c1 (stereo unspecified) do in these assays?
USP28 inh: inactive; USP17 block: 58.9; OTUD3 inh: inactive; USP30 inh: 38.2
